Values joined by “and” are separate entries in the source; they are usually repeats but may differ in a detail not shown here. Identical values can stand only once. Results filed as inconclusive are left out. For some of these results: Potency and affinity values are given separately. Active and inactive are the calls of the source. Unless noted, no rule for the calls is given here.
Columns and labels:
[1] = target: ATP-dependent translocase ABCB1 (Homo sapiens) (UniProt P08183); assay: P-glycoprotein substrate transport blockade – cell-based (AID 377; in the data active = fluorescence slope change above about 50%); conditions: MDR1-expressing cells, fluorescent substrate accumulation slope; stronger effect = higher value; concentration not given here
[2] = compounds altering circadian rhythm period length – cell-based, LOPAC library, luminescence reporter (AID 2774); conditions: circadian reporter cells, at 7 µM, actives lie on both sides;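 also: values are relative to mean of DMSO wells on each plate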
[3] = compounds altering viability of human ES cells (AID 493140); conditions: human embryonic stem cell survival screen; stronger effect = higher value;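 also: cells exposed to compounds for four days before counting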
[4] = P. berghei load reduction in hepatocytes – cell-based, HepG2, luciferase luminescence, HepG2 viability, primary screen (AID 624349; in the data active = parasite load remaining mostly below about 12%, no sharp cut-off; inactive = mostly above about 10%;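 also: 100% = mean of DMSO negative control wells on the same plate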); conditions: P. berghei liver stage in HepG2, luciferase luminescence, concentration not given here; parasite load remaining: stronger effect = lower value; viability: measured here: HepG2 viability without parasites
[5] = test system: Hepatitis C virus NS3 helicase; assay: blockers of NS3h binding to ssDNA – biochemical, fluorescence polarization, LOPAC1280 library, primary screen (AID 687035; in the data active = inhibition above about 37%); conditions: Purified HCV NS3 helicase, Cy5-dT15 ssDNA binding fluorescence polarization; stronger effect = higher value; concentration not given here
[6] = compounds altering Cy5-DNA-NS3h complex signal – biochemical, LOPAC1280, artefact control for HCV NS3 helicase inhibitor project (AID 687037); conditions: Cy5-DNA-NS3h complex fluorescence interference counterscreen
[7] = target: 6-phosphogluconate dehydrogenase, decarboxylating (Homo sapiens) (UniProt P52209); assay: inhibition of human phosphogluconate dehydrogenase – biochemical, recombinant enzyme, NADPH absorbance, primary screen (AID 1159550;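 active = at least 20% inhibition of 6-phosphogluconate dehydrogenase activity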); conditions: recombinant 6PGD, NADPH absorbance 341 nm; at 10 µM; stronger effect = higher value
[8] = test system: Aerobactin synthetase IucA (Klebsiella pneumoniae); assay: inhibition of K. pneumoniae IucA enzyme – biochemical, Tocris library, absorbance (AID 1345561); conditions: purified IucA enzyme assay, absorbance (OD) read-out; stronger effect = lower value;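 tested at 8 µM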;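 also: 100% = enzyme without compound and 0% = no enzyme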
[9] = viability loss in pontine glioma line – cell-based, SU-DIPG-XIII, MIPE4.0, CellTiter-Glo, qHTS, dose response (AID 1347061; cut-off not given, nearly all actives have AC50 up to about 37 µM;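 also: cells exposed to compound for 48 hours before readout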); conditions: CellTiter-Glo ATP luminescence
[10] = viability loss in pontine glioma line – cell-based, JHH-DIPG-1, MIPE4.0, CellTiter-Glo, qHTS, dose response (AID 1347062; cut-off not given, nearly all actives have AC50 up to about 27 µM); conditions: JHH-DIPG-1 viability, CellTiter-Glo ATP luminescence
[11] = viability loss in pontine glioma line – cell-based, SU-DIPG-IV, MIPE4.0, CellTiter-Glo, qHTS, dose response (AID 1347063; cut-off not given, nearly all actives have AC50 up to about 30 µM;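 also: compound exposure lasted 48 hours before the viability readout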); conditions: CellTiter-Glo ATP luminescence
[12] = blockers of cellular phospholipid synthesis – cell-based, LOPAC library, screen 4, primary screen (AID 1347384); conditions: animal cells, phospholipid biosynthesis inhibition screen; at 10 µM
[13] = MELAS cybrid and Rieske KO viability enhancers – cell-based, MELAS cybrids, Rieske KO mouse fibroblasts, CellTiter-Glo, primary screen (AID 1508586;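 active = mean z-score across replicates of 1.96 or higher in either the MELAS or the Rieske mutant cell line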;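 also: z relative to plate mean and SD of compound and empty wells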); conditions: low glucose
[14] = target: NAD(+) hydrolase SARM1 (Homo sapiens) (UniProt Q6SZW1); assay: blocking NAD cleavage by SARM1 SAM-TIR – cell lysate, NAD-Glo luminescence (AID 1508614;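 active = compound whose remaining NAD level is above about 45 nM, limit read from the data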;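 also: higher remaining NAD means stronger inhibition of SARM1 NADase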); conditions: SAM-TIR HEK293T lysate NADase, at 1 µM, stronger effect = higher value
[15] = target: Mitogen-activated protein kinase 7 (Homo sapiens) (UniProt Q13164); assay: Gal4-ERK5 driven luciferase induction – cell-based, HTS, primary screen (AID 1508626;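 active = luciferase signal above three times the same-plate solvent-only control wells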;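 also: luciferase driven by Gal4-ERK5 fusion binding five Gal4 sites before minimal TATA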); conditions: HeLa Gal4-ERK5 transactivation, 18 h, at 5 µM, stronger effect = higher value
[16] = galactose survival enhancers in mitochondrial complex I cybrids – cell-based, galactose medium, ATP luminescence, primary screen (AID 1645843;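 active = z-score of at least 1.8 in each of two replicates, scored against plate mean and spread of sample wells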;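 also: positive z means more ATP and so rescue of galactose-driven cybrid death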); conditions: complex I mutant cybrid cells, 72 h, stronger effect = higher value
[17] = viability loss in pontine glioma line – cell-based, SU-DIPG-XVII, MIPE5.0, CellTiter-Glo, qHTS, dose response (AID 1347060; cut-off not given, nearly all actives have AC50 up to about 26 µM); conditions: CellTiter-Glo ATP luminescence
[18] = viability loss in pontine glioma line – cell-based, SU-DIPG-XXV, MIPE5.0, CellTiter-Glo, qHTS, dose response (AID 1347065; cut-off not given, nearly all actives have AC50 up to about 26 µM;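 also: cells exposed to compound for 48 hours before ATP readout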); conditions: CellTiter-Glo ATP luminescence
[19] = growth inhibition of DIPG cells – cell-based, MIPE4.0 library, CellTiter-Glo luminescence, qHTS (AID 1347066; cut-off not given, nearly all actives have AC50 up to about 30 µM;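 also: cells exposed to compound for 48 hours before readout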); conditions: SU-DIPG-VI viability, CellTiter-Glo ATP luminescence
[20] = JHH-DIPG-1 glioma cell viability, MIPE5.0 library, CellTiter-Glo luminescence, qHTS (AID 1347067; cut-off not given, nearly all actives have AC50 up to about 26 µM;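 also: cells exposed to compound for 48 hours before readout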); conditions: JHH-DIPG-1 glioma viability, CellTiter-Glo ATP luminescence
[21] = viability loss with induced miR-34 in A549 – imaging, A549 dox-inducible miR-34, nuclei and caspase counts, primary screen (AID 1347080;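 active = compounds whose cell count with miR-34 switched on is under 0.7 times the count with it off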); conditions: A549 miR-34 inducible, Hoechst nuclei count, 48 h
[22] = EMT-state selective cytotoxicity in co-culture – imaging, PC-3E GFP, TEM4-18 mCherry, primary screen (AID 1345086;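 active = compounds killing one labelled cell type while sparing the other, by normalised counts and ratio limits, not self-fluorescent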;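 as to all read-outs here: cells exposed to compound for 72 h before imaging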;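 as to red/green cell ratio (normalised): normalised mesenchymal count divided by normalised epithelial count so high means epithelial killing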); conditions: PC-3E GFP / TEM4-18 mCherry co-culture, imaging cell counts, at 1 µM; for red/green cell ratio (normalised): actives lie on both sides, counts scaled to control wells, 1 = unselective
[23] = blockers of polyQ-driven CASP3 activation – cell-based (AID 1583); conditions: polyglutamine-induced caspase-3 activation, cell assay; stronger effect = higher value;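 tested at 10 µM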
[24] = yeast 75Q aggregation reduction – 75Q-TubU reporter (AID 1593); conditions: Yeast 75Q polyglutamine aggregation reporter
[25] = restoration of touch response, mutant HTT neurons – whole organism, C. elegans mechanosensory neurons, N-terminal huntingtin (AID 1599); conditions: C. elegans polyQ-huntingtin mechanosensory neurons, stronger effect = higher value
[26] = blockers of cytochrome c efflux from mitochondria – biochemical, purified mitochondria (AID 1603); conditions: stronger effect = lower value;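 also: mouse liver mitochondria challenged with calcium chloride; signal normalized to the plate average as 100%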
[27] = polyglutamine aggregate formation blockers (AID 1604); conditions: polyglutamine-induced protein aggregation inhibition assay; stronger effect = higher value; tested at 2.5 µM
[28] = glutamate transport activators, MN-1 cells, MN-1 cell line (AID 1612); conditions: MN-1 motor neuron cells, stronger effect = higher value;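 also: tested at 1 µM final; 0% = mean of DMSO vehicle wells on each plate; positive means more glutamate uptake than control and negative means less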
[29] = GFP-Q80 aggregate reduction, neuronal-like cells, cell-based, NGF-treated PC12, GFPQ80 (AID 1614); conditions: PC12 NGF-treated GFP-polyQ80 inclusion reduction;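 also: lower means fewer inclusions and 0 means no inclusions at all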
[30] = 75Q-TubH aggregate inhibition, S. cerevisiae, yeast (AID 1616); conditions: S. cerevisiae 75Q-TubH polyglutamine aggregation suppression; stronger effect = higher value
[31] = measured here: epithelial PC-3E GFP cell survival
[32] = measured here: mesenchymal TEM4-18 mCherry cell survival

Chain of Mitogen-activated protein kinase 7 (Homo sapiens) (Q13164 whole entry, looked up, the tested form may be a part): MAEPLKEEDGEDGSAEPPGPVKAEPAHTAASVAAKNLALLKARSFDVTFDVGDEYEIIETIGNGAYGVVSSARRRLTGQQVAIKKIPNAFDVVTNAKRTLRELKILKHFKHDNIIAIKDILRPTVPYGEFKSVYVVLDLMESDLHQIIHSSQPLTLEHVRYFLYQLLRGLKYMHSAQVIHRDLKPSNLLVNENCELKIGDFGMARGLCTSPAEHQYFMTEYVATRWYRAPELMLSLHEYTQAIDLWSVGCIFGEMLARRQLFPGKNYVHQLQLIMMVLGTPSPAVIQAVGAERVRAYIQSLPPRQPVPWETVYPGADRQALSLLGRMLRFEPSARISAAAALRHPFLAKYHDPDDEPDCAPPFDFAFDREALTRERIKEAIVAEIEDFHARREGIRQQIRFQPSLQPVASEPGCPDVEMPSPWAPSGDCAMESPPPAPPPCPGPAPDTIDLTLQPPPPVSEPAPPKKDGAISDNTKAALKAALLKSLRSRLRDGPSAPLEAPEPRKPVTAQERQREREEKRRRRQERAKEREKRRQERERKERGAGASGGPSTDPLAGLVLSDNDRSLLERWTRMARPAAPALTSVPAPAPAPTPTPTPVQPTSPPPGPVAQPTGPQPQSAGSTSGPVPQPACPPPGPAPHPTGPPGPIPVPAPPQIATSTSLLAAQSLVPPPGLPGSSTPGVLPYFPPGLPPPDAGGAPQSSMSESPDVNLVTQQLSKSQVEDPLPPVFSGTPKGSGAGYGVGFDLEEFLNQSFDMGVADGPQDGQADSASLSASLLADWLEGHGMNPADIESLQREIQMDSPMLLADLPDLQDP
Chain of 6-phosphogluconate dehydrogenase, decarboxylating (Homo sapiens) (P52209 whole entry, looked up): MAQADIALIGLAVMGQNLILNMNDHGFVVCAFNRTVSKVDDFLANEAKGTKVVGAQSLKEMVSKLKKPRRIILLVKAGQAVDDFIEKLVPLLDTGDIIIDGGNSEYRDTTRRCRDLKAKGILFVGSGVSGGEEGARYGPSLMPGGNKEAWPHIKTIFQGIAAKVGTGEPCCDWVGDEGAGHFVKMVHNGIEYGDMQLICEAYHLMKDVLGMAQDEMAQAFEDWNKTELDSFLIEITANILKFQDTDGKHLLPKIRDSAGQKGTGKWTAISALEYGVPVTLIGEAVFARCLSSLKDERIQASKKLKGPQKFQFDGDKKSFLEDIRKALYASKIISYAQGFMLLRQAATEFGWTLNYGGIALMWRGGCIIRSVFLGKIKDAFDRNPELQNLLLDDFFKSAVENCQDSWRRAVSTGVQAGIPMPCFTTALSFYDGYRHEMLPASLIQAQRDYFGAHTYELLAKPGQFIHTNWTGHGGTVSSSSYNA
Chain of ATP-dependent translocase ABCB1 (Homo sapiens) (P08183 whole entry, looked up): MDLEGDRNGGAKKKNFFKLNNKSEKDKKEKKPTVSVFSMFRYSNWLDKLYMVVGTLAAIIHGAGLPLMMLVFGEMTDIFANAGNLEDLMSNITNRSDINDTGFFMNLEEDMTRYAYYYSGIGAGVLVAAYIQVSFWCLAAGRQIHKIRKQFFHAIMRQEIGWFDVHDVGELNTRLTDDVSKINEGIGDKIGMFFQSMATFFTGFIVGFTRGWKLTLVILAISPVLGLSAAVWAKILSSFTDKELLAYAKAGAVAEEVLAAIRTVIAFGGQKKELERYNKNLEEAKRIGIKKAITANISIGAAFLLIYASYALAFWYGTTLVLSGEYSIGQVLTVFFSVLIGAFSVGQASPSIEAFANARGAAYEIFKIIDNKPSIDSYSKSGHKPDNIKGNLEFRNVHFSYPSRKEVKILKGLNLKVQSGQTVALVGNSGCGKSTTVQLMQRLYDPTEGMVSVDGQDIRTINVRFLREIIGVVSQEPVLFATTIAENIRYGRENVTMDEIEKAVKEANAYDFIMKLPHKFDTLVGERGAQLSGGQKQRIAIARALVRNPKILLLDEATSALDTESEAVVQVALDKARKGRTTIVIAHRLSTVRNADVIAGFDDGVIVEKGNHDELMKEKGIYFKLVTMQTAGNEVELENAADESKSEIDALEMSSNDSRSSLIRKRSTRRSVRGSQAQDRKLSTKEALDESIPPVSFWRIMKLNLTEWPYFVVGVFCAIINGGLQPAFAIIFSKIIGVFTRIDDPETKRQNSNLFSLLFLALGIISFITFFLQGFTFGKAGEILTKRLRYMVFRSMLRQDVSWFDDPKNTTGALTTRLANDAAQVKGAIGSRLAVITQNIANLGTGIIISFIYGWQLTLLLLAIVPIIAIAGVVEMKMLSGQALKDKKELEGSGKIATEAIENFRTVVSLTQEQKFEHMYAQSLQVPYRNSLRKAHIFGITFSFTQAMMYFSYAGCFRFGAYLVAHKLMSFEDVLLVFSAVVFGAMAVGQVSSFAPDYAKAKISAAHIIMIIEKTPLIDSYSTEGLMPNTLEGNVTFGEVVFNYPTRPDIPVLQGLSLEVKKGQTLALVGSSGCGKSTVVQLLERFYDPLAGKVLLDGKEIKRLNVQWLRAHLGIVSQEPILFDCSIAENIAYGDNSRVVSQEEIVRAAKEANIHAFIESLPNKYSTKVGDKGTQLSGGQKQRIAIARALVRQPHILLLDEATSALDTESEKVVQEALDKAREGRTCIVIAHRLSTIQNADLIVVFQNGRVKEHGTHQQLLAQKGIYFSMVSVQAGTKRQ
Chain of NAD(+) hydrolase SARM1 (Homo sapiens) (Q6SZW1 whole entry, looked up, the tested form may be a part): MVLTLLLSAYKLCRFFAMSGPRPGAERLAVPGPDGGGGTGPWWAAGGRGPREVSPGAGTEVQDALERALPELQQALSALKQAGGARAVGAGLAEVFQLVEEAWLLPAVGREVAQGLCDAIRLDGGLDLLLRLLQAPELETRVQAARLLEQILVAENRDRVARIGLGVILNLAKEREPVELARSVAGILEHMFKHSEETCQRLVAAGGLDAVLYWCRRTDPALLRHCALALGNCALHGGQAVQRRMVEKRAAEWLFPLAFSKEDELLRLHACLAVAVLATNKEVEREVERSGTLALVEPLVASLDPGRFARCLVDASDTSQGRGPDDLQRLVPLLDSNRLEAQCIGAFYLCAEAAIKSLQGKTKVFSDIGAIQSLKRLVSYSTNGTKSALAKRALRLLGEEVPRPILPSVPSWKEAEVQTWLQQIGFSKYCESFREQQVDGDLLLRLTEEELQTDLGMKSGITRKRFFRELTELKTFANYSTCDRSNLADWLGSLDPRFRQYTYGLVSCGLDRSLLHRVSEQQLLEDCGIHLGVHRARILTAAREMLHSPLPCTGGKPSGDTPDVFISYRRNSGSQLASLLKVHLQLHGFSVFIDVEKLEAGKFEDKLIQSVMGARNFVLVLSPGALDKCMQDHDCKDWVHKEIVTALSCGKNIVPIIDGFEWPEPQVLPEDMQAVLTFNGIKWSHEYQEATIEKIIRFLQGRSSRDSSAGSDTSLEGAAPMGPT

In the case of `CC(CCc1ccc(O)cc1)NCCc1ccc(O)c(O)c1` (stereo not given), the fluorescence slope change [1] is reported as 19.4% (inactive), the period change [2] is reported as 0.025 h (inactive) and the survival [3] is reported as 15.4 (inactive). The parasite load remaining [4] was 118% (inactive) and 72.9% (inactive) and 42.2% (inactive), the viability [4] was 109% and 73.6% and 115% and the inhibition [5] was -1% (inactive). The fluorescence ratio (interference) [6] was 1 (inactive), the inhibition [7] was 1.78% (inactive) and the remaining activity [8] was 94.6% (inactive). The outcome [9] was “inactive”, the outcome [10] was “inactive” and the outcome [11] was “inactive”. The outcome [12] was “inactive”, the z-score ([13]; MELAS cybrid survival, CellTiter-Glo 48 h, stronger effect = higher value) was 0.557 (inactive) and -0.473 (inactive) and the z-score ([13]; Rieske KO mouse fibroblast survival, CellTiter-Glo 72 h) was -0.00496 and 0.199. For the same molecule, the remaining NAD [14] was 10 nM (inactive), the luciferase signal [15] was 56 AU (inactive) and the z-score [16] was -1.02 (inactive) and -0.96 (inactive) and -2.02 (inactive).
For `CCOC(=O)C1=C(O)C(=O)N(Cc2ccccc2)C1`, the inhibition [7] was -9.58% (inactive), the remaining activity [8] was 101% (inactive) and the outcome [17] was “inactive”. For the same molecule, the outcome [10] was “inactive”, the outcome [11] was “inactive” and the outcome [18] was “inactive”. For the same molecule, the outcome [19] was “inactive”, the outcome [20] was “inactive” and the fold change ([21]; stronger effect = lower value, cell number ratio, induced over uninduced) was 0.926 (inactive) and 0.964 (inactive). For the same molecule, the fold change ([21]; measured here: relative caspase fold change +Dox/-Dox) was 1.46 and 1.07, the cell count ([21]; measured here: total cells with miR-34 induction, stronger effect = lower value) was 9870 and 8960 and the cell count ([21]; measured here: total cells without miR-34 induction) was 10700 and 9300. For the same molecule, the outcome [12] was “inactive” and the z-score [16] was 0.685 (inactive) and -0.055 (inactive).
With `O=C(/C=C/c1ccccc1)c1ccc(O[C@@H]2O[C@H](CO)[C@@H](O)[C@H](O)[C@H]2O)cc1O` the parasite load remaining [4] was 121% (inactive), the viability [4] was 96.4% and the inhibition [7] was 4.22% (inactive). For the same molecule, the red/green cell ratio (normalised) [22] was 1 (inactive), the normalised cell number [22, 31] was 0.9 and the normalised cell number [22, 32] was 0.9. For the same molecule, the luciferase signal [15] was 76 AU (inactive).
`COc1c(OC)c2occc2c2oc(=O)ccc12` gave an inhibition [23] of -21%, a score [24] of 0.45 and a rescue above control [25] of 5.04. For the same molecule, the cytochrome c release ratio [26] was 1, the inhibition of aggregation [27] was 42.9% and the glutamate uptake change [28] was -3.15%. The inclusion score [29] was 2, the aggregation suppression score [30] was 0.328 and the inhibition [7] was -3.21% (inactive). For the same molecule, the red/green cell ratio (normalised) [22] was 0.97 (inactive), the normalised cell number [22, 31] was 1.12 and the normalised cell number [22, 32] was 1.08. For the same molecule, the luciferase signal [15] was 28 AU (inactive).
With `COc1ccc(-c2oc3ccccc3c(=O)c2O)cc1OC` the inhibition [7] was 8.6% (inactive), the red/green cell ratio (normalised) [22] was 0.86 (inactive) and the normalised cell number [22, 31] was 1.06. For the same molecule, the normalised cell number [22, 32] was 0.91 and the luciferase signal [15] was 52 AU (inactive).
In the case of `CON`, the inhibition [23] is reported as -5.62%, the score [24] is reported as 1.4 and the rescue above control [25] is reported as -6.41. The cytochrome c release ratio [26] was 0.58, the inhibition of aggregation [27] was -9.7% and the glutamate uptake change [28] was 19.3%. The inclusion score [29] was 2, the aggregation suppression score [30] was 1.29 and the inhibition [7] was 3.11% (inactive). For the same molecule, the red/green cell ratio (normalised) [22] was 1.03 (inactive), the normalised cell number [22, 31] was 1.15 and the normalised cell number [22, 32] was 1.18. For the same molecule, the luciferase signal [15] was 124 AU (inactive).

Reference: PubChem BioAssay
